These results are taken from PubChem BioAssay (NCATS).

Results filed as inconclusive are left out. Values without a mark were called inactive. Calls follow the shape of the dose curve; as a rule, active = well fitted cell-killing curve with a large enough effect; inconclusive = small, poorly fitted or top-dose-only effect, or effect the other way; inactive = flat fitted curve, though single readings scatter. Where a SMILES comes first, the peptide text is derived from it. [ ]: non-standard residue; d: D form. 2Abz = Nc1ccccc1C(=O)O
% is scaled to controls: 0 for no effect and ±100 for the full control effect.

In the first experiment the test system is OV90. Nature of the experiment: Primary qHTS to identify gynecologic anti-cancer compounds using libraries of approved drugs and bioactive compounds (AID 1345084). Also: nearly all actives have a fitted effect of over 55% in size. Particulars: Gynecologic cancer cell panel viability, ATPlite luminescence, 48 h; series mostly up to 57.5 µM; activity change, negative = cytotoxicity: at the top concentration. An outline of the steps:
(§1)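 In this quantitative HTS, cell killing is estimated from loss of ATP-dependent luciferase light. Cells see five compound concentrations over a 48 h exposure.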
Turning to `COc1cc(NC(=O)c2ccccn2)ccc1Cl`, the “activity change, negative = cytotoxicity” value is 0.539%.

Take `NCCOCCOCCNC(=O)Cc1ccc(Nc2nc(NCc3ccc(F)cc3)nc(NCC3CCCCC3)n2)cc1`: the “activity change, negative = cytotoxicity” value was 18.5%. `CCC(NC(=O)CC(NC(=O)C(CO)NC(=O)C(CC)NC(=O)c1ccc[nH]1)c1ccccc1)C(=O)O` (configuration not stated): the “activity change, negative = cytotoxicity” value was -0.978% [at 25.3 µM]. Regarding `C=C1C[C@]23C[C@H]1CC[C@H]2[C@@]12C=C[C@H](O)[C@@](C)(C(=O)O1)[C@H]2[C@@H]3C(=O)O`, the “activity change, negative = cytotoxicity” value is -8.46% [at 38.5 µM]. Regarding `CC(C)CC(=O)OC[C@H]1O[C@@](COC(=O)CC(C)C)(O[C@H]2O[C@H](CO)[C@@H](O)[C@H](O)[C@H]2O)[C@@H](OC(=O)CC(C)C)[C@@H]1OC(=O)CC(C)C`, the “activity change, negative = cytotoxicity” value is 0.33% [at 25.3 µM]. Regarding `COc1cc(C2c3cc(O)c(OC)cc3CC(CO)C2CO)ccc1O` (configuration not stated), the “activity change, negative = cytotoxicity” value was 0.59% [at 38.5 µM]. Turning to `N#CCc1ccc(O)cc1O[C@@H]1O[C@H](CO)[C@@H](O)[C@H](O)[C@H]1O`, the “activity change, negative = cytotoxicity” value was 7.11% [at 38.5 µM]. On to `C=C1C[C@@]23CC[C@@H]4[C@](C)(C(=O)O)CCC[C@@]4(C)C2=CC[C@H]1C3`, for which the “activity change, negative = cytotoxicity” value was 7.32%. In the case of `C[C@@H]1O[C@@H](O[C@H]2[C@H](OC(C#N)c3ccc(O)cc3)O[C@H](CO)[C@@H](O)[C@@H]2O)[C@H](O)[C@H](O)[C@H]1O` (some centres not stated), the “activity change, negative = cytotoxicity” value is -0.37% [at 25.3 µM].

The test system of a further experiment is PA-1. The description is as above. Particulars: Gynecologic cancer cell panel viability, ATPlite luminescence, 48 h; series mostly up to 57.5 µM; activity change, negative = cytotoxicity: at the top concentration. In a few lines:
as §1
In general terms: Cellular ATP, detected with luciferase, serves as a proxy for viable cell number.
With `CC(=O)O[C@H](C[C@@H](C)[C@H]1C(=O)[C@H](O)[C@@]2(C)[C@@H]3CCC4C(C)(C)[C@@H](O[C@@H]5OC[C@H](O)[C@H](O)[C@H]5O)CC[C@@]45C[C@@]35CC[C@]12C)[C@@H]1OC1(C)C` (some centres not stated), the “activity change, negative = cytotoxicity” value is 3.55% [at 25.3 µM]. Consider `CC1OC(OC2C(C)OC(OC3C(OC(=O)/C=C/c4ccc(O)cc4)C(CO)OC(OC4(COC(=O)/C=C/c5ccc(O)cc5)OC(CO)C(O)C4O)C3OC3OCC(O)(CO)C3O)C(O)C2O)C(O)C(O)C1O` (configuration not stated), for which the activity change, negative = cytotoxicity is -0.866% [at 11.6 µM]. Still for that read-out and setting: in the case of `CC(/C=C/[C@]1(O)[C@@]2(C)CO[C@@]1(C)C[C@@H](O)C2)=C\C(=O)O[C@@H]1O[C@H](CO)[C@@H](O)[C@H](O)[C@H]1O` it was 17% [at 25.3 µM]; in that of `C=C1C(=O)OC2CC(C)=C(C(C)CCCO[C@@H]3O[C@H](CO)[C@@H](O)[C@H](O)[C@H]3O)C(O)C12` (some centres not stated), -0.0705% [at 25.3 µM]; in that of `O=C(O[C@H]1[C@@H]2C[C@@H]3OC[C@@](O)([C@H]2[C@H](O[C@@H]2O[C@H](CO)[C@@H](O)[C@H](O)[C@H]2O)O3)[C@@H]1O)c1ccccc1`, 28.4% [at 25.3 µM]. For the molecule `CC(=O)c1c(C)cc(O)cc1O[C@@H]1O[C@H](CO)[C@@H](O)[C@H](O)[C@H]1O`, the “activity change, negative = cytotoxicity” value is -8.83% [at 38.5 µM]. With `CC1CCC(=O)CC(O)C(O)CC(=O)O1` (configuration not stated), the “activity change, negative = cytotoxicity” value is 11%.

With `CC1(C)CC2C(O)C3=C(CC(C)(O)C2C1)C(=O)OC3O` (configuration not stated), the “activity change, negative = cytotoxicity” value was 4.58%. Take `CC[C@H](/C=C/[C@@H](C)[C@H]1CC[C@H]2[C@@H]3CC=C4C[C@@H](O)CC[C@]4(C)[C@H]3CC[C@]12C)C(C)C`: the activity change, negative = cytotoxicity is 2.16% [at 6.55 µM]. Regarding `CC(=O)O[C@H]1[C@H](C)[C@@H](O)[C@H]2[C@@H]1C=C(C(=O)O)[C@H]1C[C@@H]3[C@H]([C@H]21)[C@H]1C(=O)O[C@@H]2CC[C@@]3(C)O[C@]1(O)[C@@H]2C`, the “activity change, negative = cytotoxicity” value is 9.04% [at 25.3 µM]. As to `CC(=O)OC(CSC1CCC(=O)OC(C)CCC(=O)C1)C(=O)O` (configuration not stated), the “activity change, negative = cytotoxicity” value was 3.28% [at 38.5 µM].

On to `CC(/C=C/C1(O)C(C)CC(O)CC1(C)C)OC1OC(CO)C(O)C(O)C1O` (configuration not stated), for which the “activity change, negative = cytotoxicity” value is -2.77% [at 38.5 µM]. Regarding `CC(=O)N[C@H]1CCN(c2ccc(C3=NOC(CN[S+](=O)([O-])C(C)C)C3)cc2F)C1` (some centres not stated), the “activity change, negative = cytotoxicity” value was -4.34%.

As to `CC1CCC2C(C)(C)C(O)CCC2(C)C12Cc1c(O)cc3c(c1O2)C(N)=NC3` (configuration not stated), the “activity change, negative = cytotoxicity” value is 18.5% [at 38.5 µM]. With `CNC(=O)Nc1ccc(OC)c(NC(=O)NC(=O)c2cc(F)c(F)cc2Cl)c1`, the “activity change, negative = cytotoxicity” value is 6.02%.

Turning to `CCCC(N[C@@H](C)C(=O)N1[C@H](C(=O)O)C[C@@H]2CCCC[C@@H]21)C(=O)OCC` (some centres not stated), the “activity change, negative = cytotoxicity” value is 2.2%. As for `C/C=C(\C)C(=O)O[C@@H](C)[C@H]1CC[C@]2(O)C3CCC4C[C@@H](OC5CC(OC)C(OC6CC(OC)C(OC7CC(OC)C(OC8OC(C)C(OC9OC(CO)C(O)C(O)C9O)C(OC)C8O)C(C)O7)C(C)O6)C(C)O5)CC[C@]4(C)C3[C@H](O)[C@@H](O)[C@]12C` (some centres not stated), the activity change, negative = cytotoxicity was 3.34% [at 6.55 µM]. On to `CC1OC(O[C@H]2[C@@H](O)C[C@@]3(C)C([C@H](O)C[C@]4(C)C3CC=C3C5CC(C)(C)CC[C@]5(C(=O)OC5OC(CO)C(O)C(O)C5OC5OCC(OC6OCC(OC7OCC(O)C(O)C7O)C(O)C6O)C(OC6OCC(O)(CO)C6O)C5O)CC[C@]34C)[C@]2(C)CO)C(O)C(O)C1O` (some centres not stated), for which the activity change, negative = cytotoxicity was 2.16% [at 6.55 µM]. Take `CCC(=O)N[C@@H]1Cc2ccccc2[C@H](c2ccccc2)C1`: the “activity change, negative = cytotoxicity” value was -10%. On to `CCC(C)C1NC(=O)C2CCCN2C(=O)C(C(C)C)NC(=O)c2ccccc2NC(=O)C(Cc2ccc(O)cc2)NC(=O)C(C)NC(=O)C(C(C)O)NC1=O` (configuration not stated) (cyclo([2Abz]VPITAY); configuration not given here), for which the “activity change, negative = cytotoxicity” value was 13.9% [at 25.3 µM]. With `C=C1CCC2C(C)(C(=O)O)CC(O)CC2(C)C1CC/C(C)=C/C(=O)O` (configuration not stated), the “activity change, negative = cytotoxicity” value was 5.12% [at 38.5 µM]. On the same count and under the same terms, in the case of `COc1cc([C@@H]2Oc3c(OC)cc(CCCO)cc3[C@@H]2CO[C@@H]2O[C@H](CO)[C@@H](O)[C@H](O)[C@H]2O)ccc1O` it was 9.03% [at 25.3 µM]. In the case of `COc1cccc(-c2ccc([C@@H](Oc3cc(-c4ccc(C[C@H](N)C(=O)O)cc4)nc(N)n3)C(F)(F)F)cc2)c1`, the “activity change, negative = cytotoxicity” value is 4.12%.

`CCNC(=O)CCC/C=C\C[C@@H]1[C@@H](/C=C/C(O)CCc2ccccc2)[C@@H](O)C[C@@H]1O` (some centres not stated): the “activity change, negative = cytotoxicity” value is 5.15%. On to `Cc1[nH]cnc1C1CCN(c2nc3cccc4c3n2CCC4=O)CC1`, for which the “activity change, negative = cytotoxicity” value was -3.79%. Take `C=C(C)[C@@H](C)[C@H]1O[C@]23C[C@]4(CO2)C(CCC2[C@@]5(C)CC[C@H](O[C@@H]6OC[C@H](O)[C@H](O[C@@H]7O[C@H](CO)[C@@H](O)[C@H](O)[C@H]7O)[C@H]6O[C@@H]6O[C@@H](CO)[C@H](O)[C@H]6O)C(C)(C)C5CC[C@]24C)C3[C@@](C)(O)[C@@H]1OC(C)=O` (some centres not stated): the activity change, negative = cytotoxicity was 20.8% [at 11.6 µM]. The same measure, in the same setting: in the case of `C/C1=C\C[C@H](O[C@@H]2O[C@H](CO)[C@@H](O)[C@H](O)[C@H]2O)/C(C)=C/[C@H]2OC(=O)[C@H](C)[C@@H]2CC1` it was -3.05% [at 25.3 µM]; in that of `COC(=O)[C@H](CC1C=NC=N1)NCC12CC3CC(CC(C3)C1)C2` (some centres not stated), -1.61%. For `CC(C)C1=CCC(C)(O)C(OC2OC(CO)C(O)C(O)C2O)C1` (configuration not stated), the “activity change, negative = cytotoxicity” value was 3.6% [at 38.5 µM]. As to `COc1cc(NC(=O)c2ccccn2)ccc1Cl`, the “activity change, negative = cytotoxicity” value was -3.84%. Still for that read-out and setting: in the case of `NCCOCCOCCNC(=O)Cc1ccc(Nc2nc(NCc3ccc(F)cc3)nc(NCC3CCCCC3)n2)cc1` it was -5.48%; in that of `CCC(NC(=O)CC(NC(=O)C(CO)NC(=O)C(CC)NC(=O)c1ccc[nH]1)c1ccccc1)C(=O)O` (configuration not stated), 8.98% [at 25.3 µM]. On to `C=C1C[C@]23C[C@H]1CC[C@H]2[C@@]12C=C[C@H](O)[C@@](C)(C(=O)O1)[C@H]2[C@@H]3C(=O)O`, for which the “activity change, negative = cytotoxicity” value was 1.26% [at 38.5 µM].

For `CC(C)CC(=O)OC[C@H]1O[C@@](COC(=O)CC(C)C)(O[C@H]2O[C@H](CO)[C@@H](O)[C@H](O)[C@H]2O)[C@@H](OC(=O)CC(C)C)[C@@H]1OC(=O)CC(C)C`, the “activity change, negative = cytotoxicity” value was 1.54% [at 25.3 µM]. Still for that read-out and setting: in the case of `COc1cc(C2c3cc(O)c(OC)cc3CC(CO)C2CO)ccc1O` (configuration not stated) it was 9.11% [at 38.5 µM]; in that of `N#CCc1ccc(O)cc1O[C@@H]1O[C@H](CO)[C@@H](O)[C@H](O)[C@H]1O`, 6.38% [at 38.5 µM]. Turning to `C=C1C[C@@]23CC[C@@H]4[C@](C)(C(=O)O)CCC[C@@]4(C)C2=CC[C@H]1C3`, the “activity change, negative = cytotoxicity” value was 3.85%. For `C[C@@H]1O[C@@H](O[C@H]2[C@H](OC(C#N)c3ccc(O)cc3)O[C@H](CO)[C@@H](O)[C@@H]2O)[C@H](O)[C@H](O)[C@H]1O` (some centres not stated), the “activity change, negative = cytotoxicity” value is 4.46% [at 25.3 µM].
